Structures are written as SMILES. Active and inactive are the calls of the source.

We go through 5 compounds from PubChem BioAssay.

The nature of assay [1]: binders of probe aFSTL3 on microarray, primary screen, stem cell growth factor project, biochemical, small-molecule microarray, fluorescence 635/667 (AID 1064).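 Further: measures binding of the biotinylated anti-FSTL3 antibody to printed compounds.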 The settings on record: higher = more signal.
Assay [2] in a line: binders from COS7 lysate, DM2A8 probe, primary screen, torsin A project, cell lysate, small-molecule microarray, fluorescence 635/667 (AID 1065). The settings on record: higher = more signal, COS7 lysate expressing mutant human TOR1A.
The nature of assay [3]: binders of probe aFGF2 on microarray, primary screen, stem cell growth factor project, biochemical, small-molecule microarray, fluorescence 635/667 (AID 1067).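 Further: measures binding of biotinylated aFGF2 protein to printed compounds on slides; z-score merges feature fluorescence and signal-to-noise across triplicate slides.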 The settings on record: higher = more signal.
Assay [4] is described as follows: binders of probe aFGF10 on microarray, primary screen, stem cell growth factor project, biochemical, small-molecule microarray, fluorescence 635/667 (AID 1071).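 Further: score merges 667 nm spot intensity and signal to noise from triplicate slides.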 The settings on record: higher = more signal.
Assay [5] addresses Neurogenic locus notch homolog protein 2 (Homo sapiens) (UniProt Q04721). Put plainly: Notch2 binders on small-molecule microarrays, primary screen, biochemical, small-molecule microarray, 635 nm fluorescence, stem cell growth factors (AID 1073). The conditions noted are these: Notch2 binding, higher = more signal.
Assay [6] has as its target Pro-neuregulin-1, membrane-bound isoform (Homo sapiens) (UniProt Q02297). Put plainly: NRG1 binders on small-molecule microarrays, primary screen, psychiatric disease protein project, biochemical, small-molecule microarray, fluorescence 635/667 (AID 1075).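 Further: score combines 667 nm spot fluorescence with signal to noise.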 The conditions noted are these: NRG1 binding, 635 nm fluorescence, higher = more signal.
Assay [7] has as its system Neuregulin-1 EGF-like domain. Description: binders of neuregulin-1 EGF-like domain, primary screen, biochemical, small-molecule microarray, 635 nm fluorescence (AID 1081).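 Further: binding of the protein to compounds printed on small-molecule microarray slides.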 The settings on record: small-molecule microarray binding, higher = more signal.
Assay [8] is described as follows: FRG1 promoter luciferase signal modulators, primary screen, FRG1 inhibition for FSHD, cell-based, C2C12 myotubes, firefly/Renilla luciferase, luminescence (AID 1084). The settings on record: higher = more signal, called active from +8 up or from −8 down.
Assay [9] in a line: binders of probe aFST on microarray, primary screen, stem cell growth factor project, biochemical, small-molecule microarray, fluorescence 635/667 (AID 1086).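 Further: score merges 667 nm fluorescence with signal-to-noise of each printed compound spot.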 The conditions noted are these: higher = more signal.
A short description of assay [10]: binders of probe aHhip on microarray, primary screen, stem cell growth factor project, biochemical, small-molecule microarray, fluorescence 635/667 (AID 1087).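 Further: score merges spot fluorescence at 667nm with spot signal to noise ratio.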 The settings on record: higher = more signal.
The test system of assay [11] is PRMT1 (protein arginine N-methyltransferase 1). Put plainly: PRMT1 binders on small-molecule microarrays, primary screen, biochemical, small-molecule microarray, 635 nm fluorescence (AID 1088).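 Further: binding of Prmt1 protein to compounds spotted on small-molecule microarray slides.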 The conditions noted are these: small-molecule microarray binding, higher = more signal.
Assay [12] can be described thus: yeast growth modulation, basal conditions, primary screen, YJM789 clinical isolate, OD600, 24 h (AID 1089).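 Further: growth of clinical yeast isolate S. cerevisiae YJM 789 seeded 1000 cells per well; test concentration not given here.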 The conditions noted are these: S. cerevisiae YJM789 growth, higher = more signal, called active from +8 up or from −8 down.
Assay [13] can be described thus: fission yeast growth modulation, primary screen, strain 972, OD600, 24 h, no modulator (AID 1090).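 Further: basal condition with compound alone and no growth modifier present; test concentration not given here.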 The conditions noted are these: S. pombe 972 growth, higher = more signal, called active from +8 up or from −8 down.
Assay [14] can be described thus: S. cerevisiae growth modulation with rapamycin, primary screen, strain BY4716, OD600, 96 h (AID 1091). Further: test concentration not given here. The conditions noted are these: higher = more signal, called active from +8 up or from −8 down.
For assay [15], the target named is Torsin-1A-interacting protein 2 (Homo sapiens) (UniProt Q8NFQ8). Put plainly: LULL1 binders on small-molecule microarray, primary screen, cell lysate, human LULL1 lysate, 635/667 nm fluorescence (AID 1092).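 Further: probe is lysate of COS7 cells overexpressing human LULL1; score merges per-feature 667 nm fluorescence with signal-to-noise.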 The conditions noted are these: hLULL1 lysate binding, 635 nm fluorescence, higher = more signal.
The nature of assay [16]: E. coli growth modulation, two-sided OD650, primary screen, E. coli filamentation project, strain DRC41, 24 h (AID 1093).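 Further: MC1000 strain lacking acrAB efflux and sulA so SOS filamentation is blocked; test concentration not given here.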 The conditions noted are these: OD650, 24 h, higher = more signal, called active from +8 up or from −8 down.
Assay [17] is described as follows: small-molecule microarray binders of probe aLefty2, primary screen, biochemical, biotinylated probe, 635/667 nm fluorescence (AID 1094).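 Further: score merges spot fluorescence near 667 nm with spot signal-to-noise ratio.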 The conditions noted are these: higher = more signal.
The test system of assay [18] is Noggin (protein binding on small-molecule microarray). Description: Noggin binders on small-molecule microarray, primary screen, biochemical, 635/667 nm fluorescence (AID 1095).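 Further: score merges 667 nm feature fluorescence with signal to noise over triplicate slides.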 The settings on record: 635 nm fluorescence, higher = more signal.
Assay [19] concerns the target Neurogenic locus notch homolog protein 3 (Homo sapiens) (UniProt Q9UM47). Description: NOTCH3 binders on small-molecule microarray, primary screen, biochemical, 635/667 nm fluorescence (AID 1096). The settings on record: NOTCH3 binding, 635 nm fluorescence, higher = more signal.
Assay [20] can be described thus: small-molecule microarray binders of probe aEGFR, primary screen, biochemical, biotinylated probe, 635/667 nm fluorescence (AID 1097).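 Further: probe is a biotinylated anti-EGFR antibody binding compounds printed on slides; score combines fluorescence near 667 nm and signal to noise of each spot.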 The conditions noted are these: higher = more signal.

Sequence of Neurogenic locus notch homolog protein 2 (Homo sapiens) (Q04721 whole entry, looked up, canonical isoform): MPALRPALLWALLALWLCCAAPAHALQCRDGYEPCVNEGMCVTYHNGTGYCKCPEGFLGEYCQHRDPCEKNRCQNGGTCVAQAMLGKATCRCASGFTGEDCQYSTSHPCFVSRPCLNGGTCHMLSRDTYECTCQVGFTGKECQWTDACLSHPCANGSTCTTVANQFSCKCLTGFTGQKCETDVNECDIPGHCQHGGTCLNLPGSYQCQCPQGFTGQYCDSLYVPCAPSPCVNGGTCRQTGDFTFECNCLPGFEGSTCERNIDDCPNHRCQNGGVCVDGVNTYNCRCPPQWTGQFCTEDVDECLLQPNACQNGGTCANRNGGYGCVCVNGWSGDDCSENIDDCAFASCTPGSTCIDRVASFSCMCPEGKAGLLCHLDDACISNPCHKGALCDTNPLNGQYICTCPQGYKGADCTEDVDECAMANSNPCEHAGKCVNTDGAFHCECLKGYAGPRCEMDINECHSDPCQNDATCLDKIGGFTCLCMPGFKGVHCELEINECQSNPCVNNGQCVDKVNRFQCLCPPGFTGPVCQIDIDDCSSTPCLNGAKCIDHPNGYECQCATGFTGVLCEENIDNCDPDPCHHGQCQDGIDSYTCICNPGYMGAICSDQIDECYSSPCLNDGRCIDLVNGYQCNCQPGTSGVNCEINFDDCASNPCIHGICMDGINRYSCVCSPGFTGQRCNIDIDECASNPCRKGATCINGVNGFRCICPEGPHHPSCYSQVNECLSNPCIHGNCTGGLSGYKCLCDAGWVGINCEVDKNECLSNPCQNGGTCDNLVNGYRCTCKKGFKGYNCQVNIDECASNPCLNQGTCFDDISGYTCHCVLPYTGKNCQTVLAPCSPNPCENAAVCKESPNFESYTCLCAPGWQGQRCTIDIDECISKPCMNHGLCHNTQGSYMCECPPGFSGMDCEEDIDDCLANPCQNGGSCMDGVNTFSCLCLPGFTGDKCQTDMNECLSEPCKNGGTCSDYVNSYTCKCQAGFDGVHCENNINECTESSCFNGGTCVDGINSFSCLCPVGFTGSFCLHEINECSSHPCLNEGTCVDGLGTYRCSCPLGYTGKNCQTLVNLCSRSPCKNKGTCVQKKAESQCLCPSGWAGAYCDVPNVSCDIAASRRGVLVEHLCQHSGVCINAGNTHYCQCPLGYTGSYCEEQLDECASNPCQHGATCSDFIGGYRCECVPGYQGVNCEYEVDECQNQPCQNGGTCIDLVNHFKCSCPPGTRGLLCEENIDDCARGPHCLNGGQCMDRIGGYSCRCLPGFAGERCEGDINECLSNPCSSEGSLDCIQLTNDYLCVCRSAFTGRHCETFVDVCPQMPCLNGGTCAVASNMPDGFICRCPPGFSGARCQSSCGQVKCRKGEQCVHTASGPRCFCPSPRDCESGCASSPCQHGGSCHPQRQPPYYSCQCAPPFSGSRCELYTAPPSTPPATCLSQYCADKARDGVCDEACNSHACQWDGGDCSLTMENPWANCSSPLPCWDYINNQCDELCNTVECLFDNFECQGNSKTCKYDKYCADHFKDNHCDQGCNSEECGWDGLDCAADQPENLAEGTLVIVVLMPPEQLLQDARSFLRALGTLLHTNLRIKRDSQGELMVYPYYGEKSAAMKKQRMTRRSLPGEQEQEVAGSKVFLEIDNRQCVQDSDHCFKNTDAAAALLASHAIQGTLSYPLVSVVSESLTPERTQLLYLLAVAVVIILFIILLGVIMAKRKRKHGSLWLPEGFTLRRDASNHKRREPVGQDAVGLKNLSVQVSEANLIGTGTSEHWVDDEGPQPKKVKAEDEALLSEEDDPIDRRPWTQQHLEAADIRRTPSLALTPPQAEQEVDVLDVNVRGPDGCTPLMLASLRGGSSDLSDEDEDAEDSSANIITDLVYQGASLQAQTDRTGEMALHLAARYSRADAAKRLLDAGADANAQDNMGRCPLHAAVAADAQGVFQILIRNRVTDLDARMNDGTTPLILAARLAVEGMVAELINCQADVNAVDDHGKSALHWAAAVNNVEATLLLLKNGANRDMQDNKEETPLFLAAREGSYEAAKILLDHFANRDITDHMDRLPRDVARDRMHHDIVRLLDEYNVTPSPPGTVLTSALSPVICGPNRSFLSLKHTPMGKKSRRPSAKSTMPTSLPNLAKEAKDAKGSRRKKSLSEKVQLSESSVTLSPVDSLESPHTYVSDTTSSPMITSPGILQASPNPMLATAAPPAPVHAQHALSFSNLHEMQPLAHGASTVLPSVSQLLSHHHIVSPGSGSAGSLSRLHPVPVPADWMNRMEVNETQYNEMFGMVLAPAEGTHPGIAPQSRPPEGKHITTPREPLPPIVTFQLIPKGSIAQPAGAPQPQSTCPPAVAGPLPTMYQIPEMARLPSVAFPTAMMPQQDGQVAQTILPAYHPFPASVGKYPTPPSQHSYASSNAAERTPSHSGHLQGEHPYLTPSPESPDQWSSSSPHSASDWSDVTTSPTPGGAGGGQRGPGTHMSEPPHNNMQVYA
Sequence of Neurogenic locus notch homolog protein 3 (Homo sapiens) (Q9UM47 whole entry, looked up): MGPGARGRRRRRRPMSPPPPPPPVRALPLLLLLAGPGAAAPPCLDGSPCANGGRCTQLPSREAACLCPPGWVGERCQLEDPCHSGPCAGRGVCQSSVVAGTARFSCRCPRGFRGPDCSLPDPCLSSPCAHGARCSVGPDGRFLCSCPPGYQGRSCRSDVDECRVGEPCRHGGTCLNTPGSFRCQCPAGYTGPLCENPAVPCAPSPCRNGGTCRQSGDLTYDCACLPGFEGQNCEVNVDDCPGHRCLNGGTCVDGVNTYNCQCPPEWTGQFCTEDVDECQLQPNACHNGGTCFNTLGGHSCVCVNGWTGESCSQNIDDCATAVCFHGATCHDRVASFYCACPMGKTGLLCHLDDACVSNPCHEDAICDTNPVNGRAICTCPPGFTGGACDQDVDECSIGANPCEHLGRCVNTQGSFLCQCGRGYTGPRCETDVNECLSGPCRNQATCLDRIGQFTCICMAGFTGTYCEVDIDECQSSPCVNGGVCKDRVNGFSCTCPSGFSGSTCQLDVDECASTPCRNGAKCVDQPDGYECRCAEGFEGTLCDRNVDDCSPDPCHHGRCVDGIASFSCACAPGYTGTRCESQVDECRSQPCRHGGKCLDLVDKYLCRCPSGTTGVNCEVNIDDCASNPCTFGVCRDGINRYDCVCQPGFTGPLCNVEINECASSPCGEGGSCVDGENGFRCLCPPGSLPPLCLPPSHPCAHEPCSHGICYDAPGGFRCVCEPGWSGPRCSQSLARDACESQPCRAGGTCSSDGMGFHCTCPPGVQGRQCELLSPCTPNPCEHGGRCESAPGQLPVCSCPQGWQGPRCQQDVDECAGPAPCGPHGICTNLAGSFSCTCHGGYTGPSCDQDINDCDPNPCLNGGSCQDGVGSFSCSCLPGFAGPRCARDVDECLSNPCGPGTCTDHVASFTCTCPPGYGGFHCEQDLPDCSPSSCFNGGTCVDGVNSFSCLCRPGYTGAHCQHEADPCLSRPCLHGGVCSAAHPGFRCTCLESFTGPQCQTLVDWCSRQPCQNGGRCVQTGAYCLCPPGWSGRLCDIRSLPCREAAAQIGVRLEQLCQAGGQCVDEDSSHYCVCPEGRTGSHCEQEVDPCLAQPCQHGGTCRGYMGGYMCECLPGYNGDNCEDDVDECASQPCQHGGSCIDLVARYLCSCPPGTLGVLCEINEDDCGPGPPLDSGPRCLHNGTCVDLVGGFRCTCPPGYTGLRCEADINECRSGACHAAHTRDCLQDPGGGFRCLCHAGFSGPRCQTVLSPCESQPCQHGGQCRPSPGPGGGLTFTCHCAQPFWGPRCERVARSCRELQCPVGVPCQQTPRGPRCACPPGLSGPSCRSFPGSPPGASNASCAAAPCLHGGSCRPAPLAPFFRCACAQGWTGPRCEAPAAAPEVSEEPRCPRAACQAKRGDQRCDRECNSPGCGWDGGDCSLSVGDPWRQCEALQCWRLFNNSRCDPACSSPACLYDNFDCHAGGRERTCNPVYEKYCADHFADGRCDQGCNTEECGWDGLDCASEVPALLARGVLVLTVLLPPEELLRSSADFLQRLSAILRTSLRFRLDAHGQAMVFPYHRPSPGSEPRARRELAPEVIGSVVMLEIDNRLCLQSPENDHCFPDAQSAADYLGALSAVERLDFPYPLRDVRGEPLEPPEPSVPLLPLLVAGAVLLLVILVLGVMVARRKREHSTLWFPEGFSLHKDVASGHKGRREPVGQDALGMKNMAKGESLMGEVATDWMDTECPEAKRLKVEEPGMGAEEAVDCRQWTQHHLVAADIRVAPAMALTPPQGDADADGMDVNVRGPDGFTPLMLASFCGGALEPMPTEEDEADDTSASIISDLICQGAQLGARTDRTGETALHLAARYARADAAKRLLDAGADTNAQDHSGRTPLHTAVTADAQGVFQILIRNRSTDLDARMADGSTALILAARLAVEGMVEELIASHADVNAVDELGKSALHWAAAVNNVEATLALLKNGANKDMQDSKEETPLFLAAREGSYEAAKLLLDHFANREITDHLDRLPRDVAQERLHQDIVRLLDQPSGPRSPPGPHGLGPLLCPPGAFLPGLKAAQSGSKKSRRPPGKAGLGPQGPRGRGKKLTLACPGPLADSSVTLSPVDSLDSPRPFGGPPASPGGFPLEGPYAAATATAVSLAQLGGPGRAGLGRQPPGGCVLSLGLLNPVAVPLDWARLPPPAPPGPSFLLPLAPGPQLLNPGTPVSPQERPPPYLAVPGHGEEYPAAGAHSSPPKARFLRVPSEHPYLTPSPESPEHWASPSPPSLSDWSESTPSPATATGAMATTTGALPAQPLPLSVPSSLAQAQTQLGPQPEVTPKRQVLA

`CCCC[C@H]1C[C@@H]1[C@@H]1N(C(C)=O)[C@H](c2cccc(OC)c2)CC12CC2`: the composite z-score in [1] was 0.116; in assay [2], -0.303; in [3], -0.0235; in assay [4] it was 0.186; in assay [5], 0.798; in assay [6], -0.106. The composite z-score in [7] is -0.175; in assay [9] it was 0.657; in assay [10] it was -0.0645; in assay [11], -0.383; in assay [15], 0.755; in assay [17], 0.116. Besides, the composite z-score was -0.502 in [18], -0.27 in [19] and 0.0192 in assay [20]. Moreover, the z-score in assay [8] was 1.8 (inactive); in [12], -0.872 (inactive); in assay [13] it was -8.39 (active); in assay [14], -1.82 (inactive); in assay [16], -0.563 (inactive).
Regarding `CC(C)[Si](C#CCCc1ccccc1)(O[C@H](c1ccccc1)c1cn(Cc2ccccc2)nn1)C(C)C`, the composite z-score in assay [1] was -0.454; in assay [2], -0.137; in assay [3], -0.116; in assay [4], 0.529; in [5] it was 0.186; in [6], 0.215. Further, the composite z-score in assay [7] was 1.12; in assay [9], 0.584; in assay [10] it was 0.0401; in assay [11], 1.25; in assay [15], 0.958; in [17] it was -0.0095. For the same compound, the composite z-score in assay [18] was found to be 0.797; in [19], 1.13; in [20], 0.0276. Moreover, the z-score is 0.0497 (inactive) in assay [8]; -1.17 (inactive) in assay [12]; -12.3 (active) in assay [13]; -0.778 (inactive) in [14]; 0.791 (inactive) in [16].
In the case of `[N-]=[N+]=NCc1ccccc1[C@@H]1OC(c2ccc(OCCCO)cc2)=N[C@]1(Cc1ccccc1N=[N+]=[N-])C(=O)O`, the composite z-score in [1] worked out at 0.535; in [2] it was 0.326; in assay [3], 0.294; in assay [4], 1.14; in assay [5] it was 1.55; in [6], 1.89. In addition, the composite z-score in [7] amounted to 1.3; in assay [9] it was 1.28; in [10], 0.455; in assay [11] it was 1.48; in [15], 3.13; in [17], 0.515. Further, the composite z-score in assay [18] was -0.0626; in [19], 1.11; in assay [20], 0.439. Also, the z-score in [8] is 1.22 (inactive); in assay [12], -0.282 (inactive); in assay [13], -1.64 (inactive); in assay [14], -0.794 (inactive); in assay [16], -0.0956 (inactive).
As for `COc1ccc([Si](C)(C)[C@@H]2[C@@H](CC(=O)N3Cc4ccccc4C[C@H]3CO)O[C@]3(C(=O)N(Cc4ccc(N5CCOC5=O)cc4)c4ccccc43)[C@H]2C)cc1`, the composite z-score in [1] was -0.169; in assay [2], 0.669; in [3], -0.178; in [4], 0.284; in assay [5], 0.405; in assay [6], 1. Also, the composite z-score was 1.09 in [7]; 0.27 in assay [9]; 0.0274 in assay [10]; 1.57 in assay [11]; 1.56 in assay [15]; -0.133 in assay [17]. Also, the figures for the composite z-score in assay [18], in [19] and in [20] were 1.55, 1.13 and -0.0947, respectively. The z-score was -2.85 (inactive) in [8]; -0.631 (inactive) in assay [12]; 0.693 (inactive) in assay [13]; 3.78 (inactive) in assay [14]; 1.36 (inactive) in assay [16].
Regarding `C=C(CCCC)/C(=C/C[C@@H](OC(C)=O)c1ccc(CO)o1)c1cnc2ccccc2c1`, the composite z-score in [1] was -0.593; in [2] it was 0.361; in [3], -0.0744; in [4], 1.14; in [5], 1.31; in [6] it was 1.31. The composite z-score was 1.28 in [7]; 0.128 in [9]; -0.179 in [10]; 1.54 in assay [11]; 1.92 in assay [15]; -0.11 in [17]. The composite z-score in assay [18] is 1.57; in assay [19], 1.11; in [20], -0.0007. Further, the z-score in [8] is -0.16 (inactive); in [12], 1.5 (inactive); in [13], -0.57 (inactive); in assay [14] it was 0.824 (inactive); in [16] it was 0.688 (inactive).
